Measurements published in PubChem BioAssay (NCI).
This is part of a sample that, as a whole, favours compounds with a hit. Of some 79,000 tested, about 15% had one in any assay. Calls of active or inactive are those of the source. Rule as the data show it: active = growth inhibition above about 70%; inactive = the rest.

How the values were obtained:
[1] = NCI Yeast Anticancer Drug Screen. Data for the sgs1 strain (AID 173);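 also: 0% = growth of vehicle-only control cultures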; details: S. cerevisiae sgs1 mutant, active compounds read high
Summary of the method: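 Relative growth inhibition, referenced to vehicle, was determined in a yeast strain with a defined alteration affecting DNA damage repair or cell cycle control after compound exposure.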

[2] = NCI Yeast Anticancer Drug Screen. Data for the mlh1 rad18 strain (AID 175); details: S. cerevisiae mlh1 rad18 strain growth inhibition, active compounds read high
Summary of the method: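 In this whole-cell yeast screen, a strain with altered DNA damage repair is challenged with compound, and its growth is measured against matched vehicle-treated controls.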

[3] = NCI Yeast Anticancer Drug Screen. Data for the rad18 strain (AID 177); details: S. cerevisiae rad18 mutant growth inhibition, active compounds read high
Summary of the method: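 Screen uses a yeast strain with a defined lesion in DNA damage repair; compound effect is read as loss of growth compared to untreated vehicle cultures.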

[4] = NCI Yeast Anticancer Drug Screen. Data for the rad52 strain (AID 147);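 also: 0% = growth of vehicle-treated control cultures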; details: S. cerevisiae rad52 mutant growth inhibition, active compounds read high
Summary of the method: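 Measured: yeast growth inhibition. System: strain with a defined DNA damage repair alteration. Reference: vehicle-treated control cultures.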

[5] = NCI Yeast Anticancer Drug Screen. Data for the wt1 strain (AID 149);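 also: 0% = growth of vehicle-treated wt1 cultures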; details: S. cerevisiae wt1 strain (SPY 50644) growth inhibition, active compounds read high
Summary of the method: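 Each compound is tested on wt1 yeast and the loss of growth versus vehicle gives the inhibition value.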

[6] = NCI Yeast Anticancer Drug Screen. Data for the rad50EPP+ strain (AID 151);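 also: 0% = growth of vehicle-treated control cultures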; details: S. cerevisiae rad50 mutant strain, active compounds read high
Summary of the method: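 One strain with a rad50 alteration (rad50EPP+) was compound-treated, its growth then compared to that of vehicle controls.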

[7] = NCI Yeast Anticancer Drug Screen. Data for the mgt1 strain (AID 153); details: S. cerevisiae mgt1 mutant growth inhibition, active compounds read high
Summary of the method: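 After exposure of the mgt1 yeast mutant to compound, growth was measured and reported as inhibition compared with vehicle controls.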

[8] = NCI Yeast Anticancer Drug Screen. Data for the rad50 strain (AID 155);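 also: 0% = growth of vehicle-only cultures of the same strain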; details: S. cerevisiae rad50 strain growth inhibition, active compounds read high
Summary of the method: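 Vehicle-treated cultures provide the reference for the growth inhibition reported for compound-exposed, repair-deficient yeast.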

[9] = NCI Yeast Anticancer Drug Screen. Data for the mec2-1 strain (AID 157); details: S. cerevisiae mec2-1 strain, active compounds read high
Summary of the method: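 Test agents were screened against the mec2-1 yeast strain, with defined DNA repair or cell cycle alteration. Growth was scored as inhibition against vehicle-only controls.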

[10] = NCI Yeast Anticancer Drug Screen. Data for the sgs1 mgt1 strain (AID 161);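 also: 0% = growth of cultures given vehicle only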; details: S. cerevisiae sgs1 mgt1 strain, active compounds read high
Summary of the method: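 Inhibition of yeast growth, normalised to vehicle-treated controls, is reported for a strain bearing genetic alterations in DNA damage repair.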

[11] = NCI Yeast Anticancer Drug Screen. Data for the cln2 rad14 strain (AID 165);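 also: 0% = growth equal to vehicle treated cultures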; details: S. cerevisiae cln2 rad14 strain, active compounds read high
Summary of the method: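 Growth of compound-exposed yeast (cln2 rad14 genotype) measured and expressed as inhibition relative to vehicle.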

[12] = NCI Yeast Anticancer Drug Screen. Data for the bub3 strain (AID 167); details: S. cerevisiae bub3 mutant strain, active compounds read high
Summary of the method: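 Mutant yeast screening strain plus compound; vehicle-treated cultures serve as the 0% inhibition reference.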

[13] = NCI Yeast Anticancer Drug Screen. Data for the wt2 strain (AID 169); details: S. cerevisiae wt2 strain growth inhibition, active compounds read high
Summary of the method: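 Genetically defined yeast strains from a DNA-repair/cell-cycle panel were used. Compound-exposed yeast growth was measured, and the inhibition was calculated relative to vehicle treatment.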

[14] = NCI Yeast Anticancer Drug Screen. Data for the mlh1 strain (AID 171);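 also: 0% = growth of vehicle-treated control cultures of the same strain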; details: S. cerevisiae mlh1 strain growth inhibition, active compounds read high
Summary of the method: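 Here the genetically defined yeast mutant is grown with each compound, and the extent to which its growth falls below that of vehicle-exposed cells is reported.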

[15] = NCI Yeast Anticancer Drug Screen. Data for the rad14 strain (AID 159);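 also: 0% = growth of vehicle-treated control cultures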; details: S. cerevisiae rad14 strain growth inhibition, active compounds read high
Summary of the method: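 Inhibition of growth is reported for a repair-deficient yeast mutant following compound treatment, calculated relative to cultures that received vehicle.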

[16] = NCI Yeast Anticancer Drug Screen. Data for the CLN2oe strain (AID 163);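 also: 0% = growth of vehicle-only control cultures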; details: S. cerevisiae CLN2oe strain, active compounds read high
Summary of the method: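 Here, growth inhibition in a cell-cycle-altered yeast strain after compound exposure was quantified against vehicle control growth.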

[17] = at 5.0 µM (retest, dose inferred, filed as 0.5)
[18] = at 50.0 µM (retest, dose inferred, filed as 5.0)

Measured: growth inhibition

COc1cccc2c1C(=O)c1c(O)c3c(c(O)c1C2=O)C[C@@](O)(C(C)=O)C[C@@H]3OC1CC(N)C(OC2CC(O)C(O)C(C)O2)C(C)O1 (some centres undefined)
inactive: [1]; at 1.2 µM -2% | [1]; at 3.7 µM -4% | [1]; at 11.0 µM -11% | [1]; at 33.0 µM -8% | [1]; at 100.0 µM 0% | [2]; [17] 18% | [2]; [18] 48% | [2]; at 50.0 µM 51.3% | [3]; at 1.2 µM -8% | [3]; at 3.7 µM -17% | [3]; at 11.0 µM -32% | [3]; at 33.0 µM -21% | [3]; at 100.0 µM -2%

Nc1nnc(N)n1-n1c(N)nnc1N
inactive: [4]; at 1.2 µM -2% | [4]; at 3.7 µM -2% | [4]; at 11.0 µM -1% | [4]; at 33.0 µM 0% | [4]; at 100.0 µM 10% | [5]; at 1.2 µM -1% | [5]; at 3.7 µM 2% | [5]; at 11.0 µM -2% | [5]; at 33.0 µM -2% | [5]; at 100.0 µM 2% | [6]; at 1.2 µM 1% | [6]; at 3.7 µM 0% | [6]; at 11.0 µM -5% | [6]; at 33.0 µM -14% | [6]; at 100.0 µM -16% | [7]; at 1.2 µM -3% | [7]; at 3.7 µM -4% | [7]; at 11.0 µM -4% | [7]; at 33.0 µM -2% | [7]; at 100.0 µM 1% | [8]; at 1.2 µM -3% | [8]; at 3.7 µM -1% | [8]; [17] -8% | [8]; at 11.0 µM -3% | [8]; at 33.0 µM 1% | [8]; at 50.0 µM 56.1% | [8]; at 100.0 µM 9% | [9]; at 1.2 µM 1% | [9]; at 3.7 µM 3% | [9]; [17] -22% | [9]; at 11.0 µM 4% | [9]; at 33.0 µM 4% | [9]; [18] 36% | [9]; at 50.0 µM 11.8% | [9]; at 100.0 µM 2% | [10]; [17] 2% | [10]; at 50.0 µM 27.9% | [11]; [17] -2% | [11]; [18] 31% | [11]; at 50.0 µM -13.2% | [12]; at 1.2 µM -1% | [12]; at 3.7 µM -1% | [12]; [17] -18% | [12]; at 11.0 µM 2% | [12]; at 33.0 µM 3% | [12]; [18] 57% | [12]; at 50.0 µM 1.05% | [12]; at 100.0 µM 0% | [13]; at 1.2 µM -1% | [13]; at 3.7 µM -1% | [13]; at 11.0 µM -5% | [13]; at 33.0 µM -2% | [13]; at 100.0 µM 1% | [14]; at 1.2 µM 0% | [14]; at 3.7 µM 0% | [14]; at 11.0 µM 0% | [14]; at 33.0 µM -1% | [14]; at 100.0 µM 2% | [1]; at 1.2 µM 0% | [1]; at 3.7 µM -1% | [1]; at 11.0 µM -1% | [1]; at 33.0 µM -1% | [1]; at 100.0 µM 4% | [2]; [17] 49% | [2]; at 50.0 µM 19.1% | [3]; at 1.2 µM 0% | [3]; at 3.7 µM -4% | [3]; at 11.0 µM -5% | [3]; at 33.0 µM -4% | [3]; at 100.0 µM 9%
active: [8]; [18] 92% | [10]; [18] 89% | [2]; [18] 96%

Nc1nc(N)c2c(Cl)c(CNc3ccc(C(=O)NC(CC(=O)O)C(=O)O)cc3)ccc2n1 (centres undefined)
inactive: [4]; at 1.2 µM 40% | [4]; at 3.7 µM 35% | [4]; at 11.0 µM 52% | [5]; at 1.2 µM 19% | [5]; at 3.7 µM 15% | [5]; at 11.0 µM 17% | [5]; at 33.0 µM 42% | [6]; at 1.2 µM 10% | [6]; at 3.7 µM 6% | [6]; at 11.0 µM 13% | [6]; at 33.0 µM 17% | [6]; at 100.0 µM 41% | [8]; at 1.2 µM 12% | [8]; at 3.7 µM 18% | [8]; [17] 8% | [8]; at 11.0 µM 14% | [8]; at 33.0 µM 65% | [8]; [18] 47% | [9]; at 1.2 µM 14% | [9]; at 3.7 µM 28% | [9]; [17] 0% | [15]; at 1.2 µM -8% | [15]; at 3.7 µM -11% | [15]; at 11.0 µM -18% | [15]; at 33.0 µM 44% | [10]; [17] 20% | [10]; [18] 50% | [10]; at 50.0 µM 55.5% | [16]; at 1.2 µM -5% | [16]; at 3.7 µM 15% | [16]; at 11.0 µM 12% | [16]; at 33.0 µM 22% | [16]; at 100.0 µM 34% | [11]; [17] 20% | [11]; [18] 16% | [11]; at 50.0 µM 19.4% | [12]; at 1.2 µM 3% | [12]; at 3.7 µM -10% | [12]; [17] -9% | [12]; at 11.0 µM 14% | [12]; at 33.0 µM 7% | [12]; [18] 26% | [12]; at 50.0 µM 43.5% | [13]; at 1.2 µM -42% | [13]; at 3.7 µM -44% | [13]; at 11.0 µM -42% | [13]; at 33.0 µM -1% | [13]; at 100.0 µM 28% | [14]; at 1.2 µM 16% | [14]; at 3.7 µM 12% | [14]; at 11.0 µM 1% | [14]; at 33.0 µM 25% | [14]; at 100.0 µM 44% | [1]; at 1.2 µM 30% | [1]; at 3.7 µM 22% | [1]; at 11.0 µM 31% | [1]; at 33.0 µM 45% | [1]; at 100.0 µM 66% | [2]; [17] 12% | [2]; [18] 46% | [2]; at 50.0 µM 52.1% | [3]; at 1.2 µM 48% | [3]; at 3.7 µM 54% | [3]; at 11.0 µM 57%
active: [4]; at 33.0 µM 80% | [4]; at 100.0 µM 91% | [5]; at 100.0 µM 74% | [8]; at 50.0 µM 77.5% | [8]; at 100.0 µM 80% | [9]; at 11.0 µM 75% | [9]; at 33.0 µM 93% | [9]; [18] 90% | [9]; at 50.0 µM 87.8% | [9]; at 100.0 µM 95% | [15]; at 100.0 µM 78% | [12]; at 100.0 µM 72% | [3]; at 33.0 µM 78% | [3]; at 100.0 µM 84%
